“And” between values parts separate entries of the source, which are not always exact repeats. Identical values can stand only once. Out of some 360,000 compounds screened, about 25,000 (6.9%) were called active. Roughly 9% stayed inconclusive and do not appear here. Calls follow the shape of the dose curve; as a rule, active = well fitted inhibition curve with a large enough effect; inconclusive = small, poorly fitted or top-dose-only effect; inactive = flat fitted curve, though single readings scatter. Shown is part of a subset that was picked to be rich in actives. Entries that show only a call come without a potency. Some structures have more than one record in an assay (separate samples or runs), and their calls can disagree.
Potency is read from the fitted curve at half-maximal effect.

The experiment deals with Luciferin 4-monooxygenase (Photinus pyralis) (UniProt P08659). The experiment is described as follows: qHTS profiling assay for firefly luciferase inhibitor/activator using purifed enzyme and Km concentrations of substrates (counterscreen for miR-21 project). Also: nearly all actives have a fitted effect of over 55% in size. Conditions: purified FLuc, luminescence inhibition; series mostly up to 57.5 µM. The procedure, abridged: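 Purified P. pyralis luciferase (10nM final) with 10uM D-luciferin and 10uM ATP (Km levels) in 50mM Tris acetate pH 7.5, 10mM Mg acetate, 0.01% Tween-20, 0.05% BSA; qHTS 6-point titration, ~60 µM downward; luminescence read.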
Luciferin 4-monooxygenase (Photinus pyralis), sequence (P08659 whole entry, looked up): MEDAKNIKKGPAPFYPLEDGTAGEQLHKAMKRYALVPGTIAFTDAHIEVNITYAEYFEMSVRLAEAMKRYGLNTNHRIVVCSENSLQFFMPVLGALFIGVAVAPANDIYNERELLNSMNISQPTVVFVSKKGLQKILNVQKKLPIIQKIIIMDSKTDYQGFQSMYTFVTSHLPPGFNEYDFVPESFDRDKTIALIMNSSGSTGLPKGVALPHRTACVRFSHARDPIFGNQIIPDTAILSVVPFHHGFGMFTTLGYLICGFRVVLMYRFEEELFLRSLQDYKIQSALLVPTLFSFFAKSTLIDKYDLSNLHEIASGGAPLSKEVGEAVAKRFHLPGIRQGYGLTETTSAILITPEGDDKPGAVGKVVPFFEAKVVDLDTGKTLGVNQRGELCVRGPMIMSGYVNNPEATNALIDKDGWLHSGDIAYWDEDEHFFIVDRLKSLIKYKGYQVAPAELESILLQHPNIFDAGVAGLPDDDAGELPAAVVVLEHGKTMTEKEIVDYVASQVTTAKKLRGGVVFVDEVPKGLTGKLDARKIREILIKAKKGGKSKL
(In qHTS, concentration-response curves come from the screen itself.)
`Cc1cc(C)c(NC(=O)CSc2nc3nccnc3c(=O)n2CCc2c[nH]c3ccccc23)c(C)c1`: the Potency result is “inactive”.

With `COc1ccc(C)cc1NC(=O)CN1c2cccc3cccc(c23)S1(=O)=O`, the Potency result is “inactive”.

For the compound `COc1cccc(NC(=O)CN(C)C(=O)/C=C/c2cn(-c3ccccc3)nc2-c2cccs2)c1`, the Potency entry is “inactive”.

Take `CCOC(=O)c1c(C)n(S(=O)(=O)c2ccc(C)cc2C)c2ccc(NS(=O)(=O)c3ccc(C)cc3C)cc12`: the Potency result was “inactive”.

As for `S=C(NCc1cccnc1)Nc1ccc(Cl)cc1Cl`, the Potency entry was “inactive”.

In the case of `CS(=O)(=O)Nc1cccc(-c2cn3ccccc3n2)c1`, the Potency was 23.9 µM (active).

Turning to `CCc1ccc(C2C(C(=O)Nc3ccccc3)=C(C)Nc3c(C(=O)Nc4ccc(C)cc4)cnn32)cc1` (configuration not stated), the Potency result was “inactive”.

On to `C/C(=C\c1ccco1)C1Nc2cccc3cccc(c23)N1`, for which the Potency is 10.7 µM (active).

On to `Cc1ccc(C(=O)N/C(=C/c2ccco2)C(=O)NCCc2c[nH]c3ccccc23)cc1C`, for which the Potency was 10.7 µM (active).

For `C[N+]1(CCNC(=O)/C=N/O)CCCCC1`, the Potency result was “inactive”.

`Cc1ccc(Cl)cc1N1CCN(C(=O)C2CCC(CNS(=O)(=O)c3cccs3)CC2)CC1` (configuration not stated): the Potency result was “inactive”.

Turning to `CSc1nnc(NC(=O)c2nc(S(=O)(=O)Cc3ccc(C)cc3)ncc2Cl)s1`, the Potency entry is “inactive”.

Regarding `Cc1cccc(Cn2c(=O)n(CCC(=O)NCCc3ccc(Cl)cc3)c(=O)c3sccc32)c1`, the Potency entry is “inactive”.

Regarding `O=C(Cn1c(=O)n(-c2ccc(F)cc2)c(=O)c2sc3ccccc3c21)NC1CCCC1`, the Potency result was “inactive”.

With `Cc1ccc2nc(Nc3ccccc3)cc(C)c2c1`, the Potency is 23.9 µM (active).

As for `O=C(NCCCO)c1nn(-c2ccc(Cl)cc2)nc1CO`, the Potency result was “inactive”.

Regarding `COc1ccc2ncc3c(-c4ccc(C)c(C)c4)nn(CC(=O)NC4CCCC4)c3c2c1`, the Potency result was “inactive”.

On to `O=C(CSc1ncc(S(=O)(=O)c2ccc(Br)cc2)c(=O)[nH]1)Nc1ccc2c(c1)OCCO2`, for which the Potency is 9.53 µM (active).

`O=C(NCc1ccccc1CN1CCCC1)c1cccc(S(=O)(=O)Nc2ccc(F)cc2)c1`: the Potency entry was “inactive”.

Regarding `CC(=O)OCc1cc2cc(C)ccc2[nH]c1=O`, the Potency result was “inactive”.

Take `COC(=O)c1oc2ccc(Br)cc2c1NC(C)=O`: the Potency entry was “inactive”.

In the case of `O=C(NCCc1c[nH]c2ccccc12)C1CCN(Cc2ccc(Br)cc2)CC1`, the Potency result is “inactive”.

On to `N#Cc1ccc(-c2nc3cc(C#N)c(C#N)cc3nc2-c2ccccc2)cc1C#N`, for which the Potency result is “inactive”.

Regarding `COC(=O)c1ccc(C(=O)OC)c(NC(=S)N2CCN(c3ccc(F)cc3)CC2)c1`, the Potency entry was “inactive”.

As for `CCC(=O)Nc1nc(OC)cc(OC)n1`, the Potency result is “inactive”.

In the case of `CCCC(=O)Nc1nc2ccc(NC(=O)c3c(F)c(F)c(OC)c(F)c3F)cc2s1`, the Potency result was “inactive”.

Regarding `Cc1cccc(NC(c2cccc(F)c2)c2ccc3ccc(C)nc3c2O)n1` (configuration not stated), the Potency entry is “inactive”.

Consider `CCOc1ccc(-c2ccc(SCC(=O)N3CCOCC3)nn2)cc1`, for which the Potency is 3.38 µM (active).

For the compound `NC(=O)Cc1ccc2sc(-c3ccccc3)nc2c1`, the Potency was 5.36 µM (active).

`COc1ccccc1CNC(=O)c1ccc(NC(=O)N2CC(C)Sc3ccccc32)cc1` (configuration not stated): the Potency result is “inactive”.

As for `O=C(Nc1nnc(S(=O)(=O)N2CCCCCC2)s1)c1cccc(Br)c1`, the Potency entry is “inactive and 26.9 µM (active)”.

As to `CCN(c1ccc(Cl)cc1)S(=O)(=O)c1nnc(NC(=O)c2ccco2)s1`, the Potency entry is “inactive”.

As to `CCc1ccc(S(=O)(=O)c2nnn3c2nc(N2CCN(CC)CC2)c2sccc23)cc1`, the Potency result was “inactive”.

As to `CS(=O)(=O)c1ccc2nc(NC(=O)C3C4C=CC(C4)C3C(=O)O)sc2c1` (configuration not stated), the Potency result was “inactive”.

As for `Cc1n[nH]c(=O)nc1N/N=C/c1cccs1`, the Potency entry was “inactive”.

As for `COc1ccc(-c2nc3ccccc3s2)cc1NC(=O)COc1ccccc1C`, the Potency result was “inactive”.

Turning to `Cc1cc(=O)oc2cc(OCC(=O)Nc3nnc(C4CC4)s3)ccc12`, the Potency result was “inactive”.

As to `O=C(/C=C/c1ccccc1)Nc1nnc(SCC(=O)c2ccc3ccccc3c2)s1`, the Potency result is “inactive”.

For the compound `Cc1nc(SCCOc2ccc(Cl)cc2)[nH]c(=O)c1Cc1ccccc1`, the Potency result was “inactive”.

Consider `CCC(CC)c1nn2cc(-c3ccccc3)nc2s1`, for which the Potency is 0.269 µM (active).

`CCC(=O)NC(Nc1cc(C)ccn1)(C(F)(F)F)C(F)(F)F`: the Potency entry is “inactive”.

For the compound `O=C(CN1C(=O)S/C(=C\c2ccccc2Cl)C1=O)NC1C=CS(=O)(=O)C1` (configuration not stated), the Potency result was “inactive”.

`Cc1cc(Nc2ccc(N3CCOCC3)cc2)c2cccc(C)c2n1`: the Potency result was “inactive”.

Take `CN1CCN(c2ccc(S(=O)(=O)Nc3ccccc3)cc2[N+](=O)[O-])CC1`: the Potency result was “inactive”.

`O=C(Nc1ccc(C(=O)N2CCCCC2)cc1)c1cccc([N+](=O)[O-])c1`: the Potency result was “inactive”.

For the compound `Cc1ccc(-c2cn3c(n2)sc2cc(C(=O)NCCCc4ccccc4)ccc23)cc1`, the Potency result was “inactive”.

On to `Cc1cc(NC(=O)CSc2nnc(Nc3ccccc3F)s2)no1`, for which the Potency result is “inactive”.

Turning to `CC1(C)Cc2c(sc(NC(=O)C(=O)N3CCOCC3)c2C#N)CO1`, the Potency entry is “inactive”.

In the case of `Cc1cc(C)cc(NC(c2nnc(-c3cccc(F)c3)o2)c2ccc(F)cc2Cl)c1` (configuration not stated), the Potency entry is “inactive”.

With `CC(=O)Nc1ccc(S(=O)(=O)Nc2nccc(/C=C/c3ccccc3F)n2)cc1`, the Potency entry was “inactive”.

In the case of `CCN(CC)CCCNC(=O)c1cn(C)c2ccc(S(=O)(=O)N(C)C3CCCCC3)cc2c1=O`, the Potency result was “inactive”.

Regarding `COc1cccc(NC(=O)CN(C)CC(=O)Nc2ccc3c(c2)CCC3)c1`, the Potency entry is “inactive”.

Take `CC1CCCC(C)N1C(=O)COC(=O)COc1ccccc1C#N` (configuration not stated): the Potency entry was “inactive”.

Regarding `O=C1/C(=C/c2cccs2)CCc2ccccc21`, the Potency was 0.757 µM (active).

As to `COc1cc(NC(=O)c2nn(-c3ccc(C)cc3)c(=O)c3c2c2ccccc2n3C)cc(OC)c1OC`, the Potency result is “inactive”.

`O=C(CCNC(=O)Cn1ccc2ccccc2c1=O)NCCC1=CCCCC1`: the Potency entry is “inactive”.

With `CCOc1ccc(-c2nnc(-c3ccco3)o2)cc1`, the Potency was 0.953 µM (active).

Take `CC(NCCc1ccc(S(N)(=O)=O)cc1)C(=O)NCc1ccccc1` (configuration not stated): the Potency entry was “inactive”.

Consider `CCc1ccc(Oc2coc3cc(O)ccc3c2=O)cc1`, for which the Potency is 23.9 µM (active).

Consider `Cc1ccc(NC(=O)Cn2c(=O)n(-c3ccccc3)c(=O)c3c4c(sc32)CCCC4)cc1`, for which the Potency entry is “inactive”.

In the case of `O=C(c1cccs1)N1CCN(C(=O)N2CCOCC2)CC1`, the Potency entry is “inactive”.

`COc1ccc(C(=O)CC(=O)c2ccc(C)cc2)c(O)c1`: the Potency is 21.3 µM (active).

Take `CN(CC(=O)NNC(=O)CNC(=O)c1ccccc1Cl)S(=O)(=O)c1ccc(Cl)cc1`: the Potency entry is “inactive”.

Consider `NS(=O)(=O)c1ccccc1NC(=O)c1c(O)c2ccccc2[nH]c1=O`, for which the Potency is 9.53 µM (active).

Consider `COc1cccc(CNC(=O)Cc2csc(Nc3nc(=S)[nH]c4ccccc34)n2)c1`, for which the Potency entry was “inactive”.

Turning to `CCC(C)NC(=O)c1ccc(NC(=O)CC2SC(N3CCCCC3)=NC2=O)cc1` (configuration not stated), the Potency entry was “inactive”.

Regarding `CCc1ccc(S(=O)(=O)n2ccnc2)cc1`, the Potency entry was “inactive”.

On to `CC(NS(=O)(=O)c1ccc(OCC(=O)N2CCCC2)cc1)c1ccccc1` (configuration not stated), for which the Potency entry is “inactive”.

On to `Cc1ccnc(NC(=O)c2ccc(NC(=O)c3ccco3)cc2)c1`, for which the Potency was 10.7 µM (active).

For `CC(=O)NS(=O)(=O)c1ccccc1`, the Potency entry was “inactive”.

Take `CN1C(=O)c2ccccc2Sc2ccc(NC(=O)Cc3ccc(Cl)cc3)cc21`: the Potency result is “inactive”.

As for `CCOC(=O)c1c(C)[nH]c(C2=NNC(=NC(C)COC)SC2)c1C` (configuration not stated), the Potency was 8.49 µM (active).

For the origin of these results see PubChem BioAssay AID588342 (National Center for Advancing Translational Sciences (NCATS), 2011).
